Inconclusive results are not listed. Activity calls are given as the source filed them. Calls follow the shape of the dose curve; as a rule, active = well fitted curve in the direction sought with a large enough effect in the repeat runs; inconclusive = weak or mixed curves; inactive = no such curve, though single readings can be large; an effect the other way counts as inactive or inconclusive.
Experiments:
[1] = qHTS RealTime-Glo MT Cell Viability Assay in HEK293 cells - 16 hour (AID 1224872); also: top concentration of the series differs between compounds; nearly all actives have a fitted effect of over 50% in size
Method in brief: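 Cells + reagent dispensed (600 cells/well, HEK293) → 5 h at 37 C/5% CO2 → 23 nL compound in DMSO pinned → 40 h at 37 C → luminescence read at 0, 8, 16, 24, 32, 40 h.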

[2] = qHTS RealTime-Glo MT Cell Viability Assay in HepG2 cells - 8 hour (AID 1224873); also: nearly all actives have a fitted effect of over 55% in size
Method in brief: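 Real-time viability: cells seeded at 600 per well together with NanoLuc and cell-permeant prosubstrate, compounds added after 5 h incubation. Luminescence tracked at 0, 8, 16, 24, 32 and 40 h of exposure.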

[3] = qHTS RealTime-Glo MT Cell Viability Assay in HEK293 cells - 40 hour (AID 1224874); details: RealTime-Glo luminescence; max response: active compounds read low; also: nearly all actives have a fitted effect of over 50% in size
Method in brief: (§1)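 HEK293 cells mixed with RealTime-Glo reagents (NanoLuc plus cell-permeant prosubstrate) at 600 cells/well, preincubated 5 h at 37 C/5% CO2, then given 23 nL compound in DMSO. Nonlytic luminescence from viable cells was read at 0, 8, 16, 24, 32 and 40 h.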

[4] = A CellTox Green Cytotoxicity Assay to monitor cytotoxicity in HEK293 cells - 24 hour (AID 1224875); also: series mostly up to about 77 µM; nearly all actives have a fitted effect of over 45% in size
Method in brief: (§2)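 HEK293 cells premixed with CellTox Green dye were seeded at 600 cells/well and left 5 h at 37 C/5% CO2 before pin transfer of 23 nL compound in DMSO. Fluorescence from dye bound to dead-cell DNA was read during 40 h treatment.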

[5] = A CellTox Green Cytotoxicity Assay to monitor cytotoxicity in HepG2 cells - 16 hour (AID 1224876); also: nearly all actives have a fitted effect of over 45% in size
Method in brief: (§3)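 HepG2 cells were seeded together with the CellTox Green dye at 600 cells/well, left 5 h at 37 C/5% CO2, then given compounds in DMSO. Fluorescence from dye bound to dead-cell DNA was read repeatedly over 40 h of treatment at 37 C.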

[6] = qHTS RealTime-Glo MT Cell Viability Assay in HepG2 cells - 32 hour (AID 1224877); also: nearly all actives have a fitted effect of over 55% in size
Method in brief: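 Real-time, nonlytic viability: 600 HepG2 cells/well mixed with NanoLuc enzyme plus prosubstrate; 5 h settle, compound (DMSO) added by pintool; luminescence monitored over 40 h at 37 C.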

[7] = A CellTox Green Cytotoxicity Assay to monitor cytotoxicity in HepG2 cells - 24 hour (AID 1224878); also: nearly all actives have a fitted effect of over 45% in size
Method in brief: as §3

[8] = A CellTox Green Cytotoxicity Assay to monitor cytotoxicity in HepG2 cells - 40 hour (AID 1224879); also: nearly all actives have a fitted effect of over 40% in size
Method in brief: as §3

[9] = qHTS RealTime-Glo MT Cell Viability Assay in HEK293 cells - 0 hour (AID 1224880); also: top concentration of the series differs between compounds; nearly all actives have a fitted effect of over 45% in size
Method in brief: as §1

[10] = A CellTox Green Cytotoxicity Assay to monitor cytotoxicity in HEK293 cells - 32 hour (AID 1224881); also: nearly all actives have a fitted effect of over 40% in size
Method in brief: as §2
% is scaled to controls: 0 for no effect and ±100 for the full control effect.

CCN1C=CN(C)C1C (stereo not given)
inactive: Potency [1] | outcome [2] | max response [3] 0.14% | outcome [4] | outcome [5] | Potency [6] | outcome [7] | Potency [8] | Potency [9] | outcome [10]

CCN[C@@H]1C[C@H](N)[C@@H](OC2OC(CN)=CCC2N)[C@H](O)[C@H]1O[C@H]1OC[C@](C)(O)[C@H](NC)[C@H]1O (stereo not given in full)
inactive: activity change, negative = cytotoxicity [1] 1.34% [at 0.29 µM] | viability change, negative = cytotoxic [2] 0.243% [at 0.29 µM] | max response [3] 5.87% | activity change [4] 6.99% [at 0.29 µM] | cytotoxicity increase [5] -0.147% [at 0.29 µM] | activity change, negative = cytotoxic [6] 1.75% [at 0.29 µM] | cytotoxicity [7] -2.12% [at 0.29 µM] | cytotoxicity increase [8] -8.46% [at 0.29 µM] | activity change, negative = cytotoxicity [9] 1.44% [at 0.29 µM] | cytotoxicity increase [10] 8.84% [at 0.29 µM]

CC1=CC(=O)[C@H]2C[C@@H]1C2(C)C
inactive: Potency [1] | outcome [2] | max response [3] -1.77% | outcome [4] | outcome [5] | Potency [6] | outcome [7] | Potency [8] | Potency [9] | outcome [10]

CN(C)CCCCCCN(C)C
inactive: Potency [1] | outcome [2] | max response [3] -6% | outcome [4] | outcome [5] | Potency [6] | outcome [7] | Potency [8] | Potency [9] | outcome [10]

CC[N+](CC)(CC(=O)Nc1c(C)cccc1C)Cc1ccccc1 (tested in a mixture with another compound)
inactive: Potency [1] | outcome [2] | max response [3] -5.24% | outcome [4] | outcome [5] | Potency [6] | outcome [7] | Potency [8] | Potency [9] | outcome [10]

COc1cc(-c2ccc(=O)[nH]n2)ccc1OC(F)F
inactive: Potency [1] | outcome [2] | max response [3] -5.19% | outcome [4] | outcome [5] | Potency [6] | outcome [7] | Potency [8] | Potency [9] | outcome [10]

C[C@@H]1CCC[C@H](C)N1
inactive: Potency [1] | outcome [2] | max response [3] 0.353% | outcome [4] | outcome [5] | Potency [6] | outcome [7] | Potency [8] | Potency [9] | outcome [10]

COc1cc(C(=O)NCc2ccc(OCCN(C)C)cc2)cc(OC)c1OC
inactive: Potency [1] | outcome [2] | max response [3] -23.7% | outcome [4] | outcome [5] | Potency [6] | outcome [7] | Potency [8] | Potency [9] | outcome [10]

Cc1ccccc1N=C(N)N=C(N)N
inactive: Potency [1] | outcome [2] | max response [3] -9.52% | outcome [4] | outcome [5] | Potency [6] | outcome [7] | Potency [8] | Potency [9] | outcome [10]

N[C@@H](CCC(=O)O)C(=O)O
inactive: Potency [1] | outcome [2] | max response [3] -0.971% | outcome [4] | outcome [5] | Potency [6] | outcome [7] | Potency [8] | Potency [9] | outcome [10]

CCCCN(CCC(=O)OCC)C(C)=O
inactive: Potency [1] | outcome [2] | max response [3] 0.53% | outcome [4] | outcome [5] | Potency [6] | outcome [7] | Potency [8] | Potency [9] | outcome [10]

O=C(CO)[C@@H](O)[C@H](O)[C@H](O)CO
inactive: Potency [1] | outcome [2] | max response [3] 1.94% | outcome [4] | outcome [5] | Potency [6] | outcome [7] | Potency [8] | Potency [9] | outcome [10]

CCCO[Si](OCCC)(OCCC)OCCC
inactive: Potency [1] | outcome [2] | max response [3] 2.55% | outcome [4] | outcome [5] | Potency [6] | Potency [8] | Potency [9] | outcome [10]

CC[C@H]1OC(=O)[C@H](C)[C@@H](O[C@H]2C[C@@](C)(OC)[C@@H](O)[C@H](C)O2)[C@H](C)[C@@H](O[C@@H]2O[C@H](C)C[C@H](N(C)C)[C@H]2O)[C@](C)(OC)C[C@@H](C)C(=O)[C@H](C)[C@@H](O)[C@]1(C)O
inactive: Potency [1] | outcome [2] | max response [3] -20.3% | outcome [4] | outcome [5] | Potency [6] | outcome [7] | Potency [9] | outcome [10]

O=[N+]([O-])c1cncn1CCN1CCOCC1
inactive: Potency [1] | outcome [2] | max response [3] -2.63% | outcome [4] | outcome [5] | Potency [6] | outcome [7] | Potency [8] | Potency [9] | outcome [10]

CCCCOCCOC(=O)CCCCCCCCC(=O)OCCOCCCC
inactive: Potency [1] | outcome [2] | max response [3] 7.25% | outcome [4] | outcome [5] | Potency [6] | outcome [7] | Potency [9] | outcome [10]

Nc1c2c(nc3c1CCC3)CCCC2
inactive: Potency [1] | outcome [2] | max response [3] 0.303% | outcome [4] | outcome [5] | Potency [6] | outcome [7] | Potency [8] | Potency [9] | outcome [10]

O=C(O)CC(C(=O)O)S(=O)(=O)O (stereo not given)
inactive: Potency [1] | outcome [2] | max response [3] 5.69% | outcome [4] | outcome [5] | Potency [6] | Potency [8] | Potency [9]

C[N+](C)(C)CCCCCCCCCC[N+](C)(C)C
inactive: Potency [1] | outcome [2] | max response [3] 9.07% | outcome [4] | outcome [5] | Potency [6] | outcome [7] | Potency [8] | Potency [9] | outcome [10]

CCOC(=O)c1ccccc1
inactive: Potency [1] | outcome [2] | max response [3] -0.292% | outcome [4] | outcome [5] | Potency [6] | outcome [7] | Potency [8] | Potency [9] | outcome [10]

C[N+]1(CC2COC(c3ccccc3)(c3ccccc3)O2)CCCCC1 (stereo not given)
inactive: activity change, negative = cytotoxicity [1] -1.95% [at 15.8 µM] | viability change, negative = cytotoxic [2] 1.12% [at 15.8 µM] | max response [3] -1.89% | activity change [4] -7.42% [at 15.8 µM] | cytotoxicity increase [5] -3.73% [at 15.8 µM] | activity change, negative = cytotoxic [6] -9% [at 15.8 µM] | cytotoxicity [7] -0.651% [at 15.8 µM] | cytotoxicity increase [8] -0.954% [at 15.8 µM] | activity change, negative = cytotoxicity [9] -4.13% [at 15.8 µM] | cytotoxicity increase [10] -8.36% [at 15.8 µM]
